Data on 55 sequences can be found in PubChem BioAssay AID1347426 (Functional Genomics Laboratory (NCATS/FGL), 2020).

The whole screen tested about 31,000 sequences, of which about 1,400 (4.5%) were called active. This is one part of a sample in which actives are shown more often than they occur.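 The calls were made as follows: active = median seed-adjusted z-score above 1 or below -1; inactive = the rest.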

The experiment in a line: Novel Modifiers of Survival Motor Neuron (SMN) Protein: Gene Identification via Genome-wide siRNA Screen. Conditions: HEK293T SMN2-luciferase reporter, siRNA knockdown, 72 h; actives lie on both sides. From the text: Spinal muscular atrophy (SMA) is the most common neuromuscular autosomal recessive disorder and one of the leading genetic causes of infant death. SMA results from mutations inducing loss of function or deletion in the survival of motor neuron-1 gene (SMN1), leading to deficiency of the survival motor neuron (SMN) protein. Although a second nearly identical gene, SMN2, is retained in humans, its expression primarily produces an aberrantly spliced isoform that is largely unstable and quickly degraded. We performed a genome-wide RNAi screen using a cell-based reporter assay to identify genes and pathways that modulate SMN protein stability. The screen identified over 200 genes that led to the greatest increase or decrease in luciferase expression.
Using HEK293T cells stably expressing a luciferase reporter that combines the promoter and splicing based cassettes in tandem with the major portion of the native SMN2 cDNA with luciferase, we performed a genome-wide RNAi screen to identify modulators of SMN protein levels. Luciferase is expressed when full-length SMN protein is generated with luminescence signal proportional to SMN protein levels. Our luciferase-based reporter assay was used to screen Ambion Silencer Select Human Druggable Genome siRNA library (10418 genes, 3 unique siRNAs per gene) using lipid-based reverse transfection.
Briefly, 1 pmol of each siRNA was spotted to a well of a 384-well plate (Corning, Corning, NY) and 20 microL of serum-free DMEM containing […] of Lipofectamine RNAiMax (Life Technologies, Carlsbad, CA) was then added to each well. Transfected cells were maintained at 37 degrees C in 5% CO2 for 72 hours, 20 microL of ONE-Glo Reagent (Promega) was added to wells for luciferase quantification. Raw luminescence reads were normalized to Ambion(R) Silencer(R) Negative Control #2 siRNA, then log10 transformed. A robust statistical measure of median absolute deviation (MAD) to standardize siRNA activities from each screen. Common Seed Analysis was used to help prioritize clean hits as opposed to those appearing to arise from seed based off-target effects. Candidate modulators were defined as the genes having a MAD score greater than 1.0 or less than -1.0.
Regarding UCUACAAGCUGGACCCUGATT against MYO1G, the median seed-adjusted z-score was -0.907 (inactive).
On to CCGCCCAAGUAGUAAAGAATT against ADCY3, for which the median seed-adjusted z-score was -0.294 (inactive).
The result for CAUUGACCACUACAAGUAATT against ITFG1 reads -0.417 (inactive).
The value for GGUCCCAGCUUGAAGAGAATT against CSTB was 1.08 (active); that for GACGAGACCUCUUCUCUCATT against ART1 was 0.0033 (inactive).
As for GCUCUGUACAGGAAACUCUTT against IL2RA, the median seed-adjusted z-score is 0.587 (inactive).
In the case of CGGAUUAUCUUCUAUCUAUTT against SLC6A14, the median seed-adjusted z-score is 0 (inactive).
For GCACUGAUGACAACAACUATT against HTR1F, the median seed-adjusted z-score is -0.127 (inactive).
The value for GCAGAGCGGAAGUAAGGAUTT against AFMID was -0.515 (inactive); that for CGGCCCUCCUCUGAAAAGATT against POU4F2 was 1.46 (active); that for GGAUGGUCGGAUUCUGAAATT against ITPKC was 0.218 (inactive).
The value for GGGUGUAACAUGUGCGGAATT against ZNF217 was -0.872 (inactive); that for CCAGAAUGCCCAUAUCACATT against RS1 was -0.684 (inactive); that for GAGCUGACGUGUACUCAUATT against USP5 was 0.596 (inactive).
The value for AGCUCUUUGCUACAGAUGATT against ACAD8 was 1.06 (active).
For the sequence GAACCAACCUGUCAAGUGATT against SELL, the median seed-adjusted z-score was 0.554 (inactive).
The result for GGAACACUCAUGACUGUAATT against ZNF426 reads 0.2 (inactive); that for CACUGGAUUUGAGAGGUUATT against ABHD7, -0.301 (inactive).
The result for GCUACAUCCUGUUCGAGAATT against CYP27A1 reads -0.391 (inactive); that for GCCCACAUGUUUAAGGACATT against KCTD9, 1.31 (active).
The result for CGAAGUUCAUAGACGAGAUTT against PPP1R2 reads 0.208 (inactive); that for GGAUUAUGAGUACCGAGAATT against MAP3K14, -0.0609 (inactive).
In the case of GCCUCUACCUCUUCGAAAATT against CLEC11A, the median seed-adjusted z-score was -1.1 (active).
The value for GCAAUGAACACCAUCCGAATT against KEAP1 was 0.207 (inactive).
The result for CCUUUACGUUCAAAUCACATT against ZNF268 reads 0.0358 (inactive); that for GAAUGCUGUUUAUCUUAAUTT against PNPLA1, 0.00692 (inactive).
On to GAGAUGAACGUGUAAAGAATT against CIR, for which the median seed-adjusted z-score is -0.197 (inactive).
As for GAUUGACCUGCGUUACGAATT against ADCK2, the median seed-adjusted z-score is 0.0823 (inactive).
Consider GAGUGAUAUGGAUAGUGAATT against TTC18, for which the median seed-adjusted z-score was -1.15 (active).
The result for CACUCACACCAACCUGUGATT against GNG13 reads -0.516 (inactive).
With CAGCAGAACGUGUACGAGATT against ZBTB7A, the median seed-adjusted z-score was -0.344 (inactive).
The result for GGCUAACUCGAUUUAAGCATT against TIGD2 reads -0.13 (inactive); that for GCCUGACUGUAACACCCAATT against TXN2, 0.87 (inactive).
The result for AGCAGAUGGUUUUCGAGAATT against COPZ2 reads -1.23 (active); that for GGAACAAAAGGAUCGAAUATT against CLSTN3, 0 (inactive).
The result for GGAAAGUUAUCAGGAUGCATT against SAG reads 0 (inactive); that for GGAACCUGGAGAUAUCAUUTT against FUT8, 0.464 (inactive); that for GCAUAACUGUAGACUACAATT against ADAM32, 1.75 (active).
For GCCGUUUGACCAUACAUUATT against SNTB1, the median seed-adjusted z-score is 0.488 (inactive).
The result for CCACCGAUGAGAUUACCUUTT against STS reads -0.392 (inactive).
As to CACCUACGAUAGCUACUAUTT against NKTR, the median seed-adjusted z-score is -1.1 (active).
In the case of GAAUCUCACAAUUAUGUAUTT against NCK2, the median seed-adjusted z-score is -0.397 (inactive).
The result for GCAUGAACGCGGUCAUGAUTT against RAB40C reads -0.161 (inactive); that for GGACGACACGUUCUACCUGTT against ENDOG, -0.336 (inactive); that for CAGUUGUACUGGACGGCUATT against PALLD, -0.307 (inactive).
The result for AGAUCCUGUGGAUUAGAAATT against NEU4 reads -0.152 (inactive); that for GUGUGGUAGCUAUUGACAATT against TSC22D1, 0 (inactive).
For GCGGAACACGAAGAAGUAATT against TMPRSS11E, the median seed-adjusted z-score is 0.0512 (inactive).
The value for GCACGGAAAUUCUACAAGATT against ABCA4 was -1.09 (active).
The value for GGUUGACAAAUGCAGGAUATT against RIOK2 was -0.16 (inactive); that for CCUUAUCGCUAGAUGUCAATT against GRM3 was -0.401 (inactive); that for UCCCAGCACUUAUAGCCUATT against ANKRA2 was 1.26 (active).
Turning to CAACGGCUUCUGUCAUUUATT against SUCLG1, the median seed-adjusted z-score was -0.63 (inactive).
The value for CAAGGGCACAGGCACAAAATT against SBK1 was 0.0587 (inactive).
The value for CAUGUGCAGUACAUCCAUATT against TIMP3 was -1.05 (active).
